Consider 55 molecules from PubChem BioAssay AID2451 (National Center for Advancing Translational Sciences (NCATS), 2010).

SMILES strings stand for the structures. The campaign covered roughly 290,000 compounds. About 2,100 (0.72%) were called active. About 4% were inconclusive and are not listed. Calls follow the shape of the dose curve; as a rule, active = well fitted inhibition curve with a large enough effect; inconclusive = small, poorly fitted or top-dose-only effect, or effect the other way; inactive = flat fitted curve, though single readings scatter. The entries come from a sample that favours actives as a whole. A call without a number means that no potency is given here.
Potency is read from the fitted curve at half-maximal effect.

Fructose-bisphosphate aldolase (Giardia intestinalis (strain ATCC 50803 / WB clone C6)), sequence (A8B2U2 whole entry, looked up): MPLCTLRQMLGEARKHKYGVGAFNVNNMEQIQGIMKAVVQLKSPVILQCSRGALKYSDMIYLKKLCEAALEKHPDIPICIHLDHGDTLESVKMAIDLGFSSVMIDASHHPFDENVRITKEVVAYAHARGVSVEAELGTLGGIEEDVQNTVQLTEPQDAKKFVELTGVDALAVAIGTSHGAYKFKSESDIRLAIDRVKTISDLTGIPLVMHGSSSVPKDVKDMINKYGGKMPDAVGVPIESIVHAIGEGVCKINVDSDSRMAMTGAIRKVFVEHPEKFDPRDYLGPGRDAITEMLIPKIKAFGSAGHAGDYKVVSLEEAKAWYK

This test concerns the target Fructose-bisphosphate aldolase (Giardia intestinalis (strain ATCC 50803 / WB clone C6)) (UniProt A8B2U2). Description: qHTS Assay for Inhibitors of Fructose-1,6-bisphosphate Aldolase from Giardia Lamblia. Also: nearly all actives have a fitted effect of over 55% in size. To be noted: purified Giardia FBPA; series mostly up to 59.6 µM. The text has this: Assay Provider: Osnat Herzberg, University of Maryland
The objective of this project is to obtain compounds that inhibit Giardia lamblia growth. G. lamblia is a human pathogen which afflicts impoverished nations; it is the most common cause of outbreaks of diarrhea in the United States. During the course of our study of potential drug targets in Giardia, we have identified the Class II (Zn2+ functions in electrophilic catalysis) fructose-1,6-bisphosphate aldolase (FBPA) as an excellent candidate for drug targeting. FBPA is a key glycolytic pathway enzyme, essential for G. lamblia survival. The human FBPA belongs to the Class I aldolases, which have a different substrate binding site structure and a radically different catalytic mechanism (employing a lysine-Schiff base intermediate). Therefore, affinity-based or mechanism-based inhibitors of the Giardia FBPA are expected not to interfere with the catalytic function of the human FBPA.
A glyceraldehyde-3-phosphate dehydrogenase/triose phosphate isomerase/NAD/arsenate coupled assay was adapted to the 1536-well HTP format for use in the primary screen. This was done by coupling it to a diaphorase/resazurin/resorufin reaction that can be monitored by fluorescence (excitation, 544 nm; emission, 590 nm). Compounds identified in this screen will be further evaluated by coupling the glycerol-3-phosphate/triose phosphate isomerase/NADH assay to a phenazine methosulfate/tetranitroblue tetrazolium color reaction. False positives due to the dehydrogenases and diaphorase inhibition will be eliminated, and selectivity assay will triage inhibitors of mammalian triose phosphate isomerase and the Class I FBPA. G. lamblia FBPA inhibitors identified by the in vitro analyses will be examined for growth inhibition of Giardia trophozoites, and for cytotoxicity in human cells.
Step,Parameter,Value,Description
1,Enzyme reagent,2 uL,40 nM FBPA
2,Compound,23 nL,3.68 nM-57.5 uM final concentration
3,Time,10 min,RT Incubation
4,Substrate/detection Reagent,2 uL,Substrate + enzyme coupling system + AmpLite Red kit
5,Time,20 min,RT Incubation
6,Detector,525 nm/598 nm (Fluorescence),ViewLux Fluorescence Read (Read 1)
1,Medium-binding black solid-bottom Kalypsys plates. FRD or Kalypsys dispenser, 2 uL of FBPA enzyme. Bottle kept at 4C.
2,Compound Library (10 mM ,1:5 dilution). Pin-transferred for a [final] range of 3.68 nM-57.5 uM.
4,FRD or Kalypsys dispenser, 2 uL of reaction mixture. Bottle kept at 4C and covered in foil to protect from light.
6,ViewLux Protocol 1194; Excitation filter wheel A (525/20 Pol; BODIPY TMR FP), Emission filter wheel B (598/25 S; BODIPY TMR FP S).
Keywords: Fructose-bisphosphate aldolase, FBPA , Giardia lamblia , Giardia, HTS, Inhibitors
A general note: Quantitative high-throughput screening tests each substance at several concentrations.
`CC(C)CC(=O)N1CCN(Cc2cccc(Cl)c2)CC1`: the Potency entry was “inactive”.
In the case of `Cc1cccc(N(Cc2ccccc2)C(=O)c2ccccc2F)c1` it was “inactive”.
Then `O=C1CSC(=S)N1c1ccc(O)cc1`, with “inactive”.
Then `CC(=O)N[C@@H](C)C(=O)N1CCC(n2nccc2NC(=O)CCCc2ccccc2)CC1`, with “inactive”.
As to `CN1CCN(CCCCOc2cccc3ccccc23)CC1`, the Potency entry was “inactive”.
Then `CCCN1CCN(CCCNC(=O)CN2C(=O)COc3ccccc32)CC1`, with “inactive”; and `Cc1ccc(S(=O)(=O)NNC(=S)NC(C)(C)C)cc1`, with 11.2 µM (active).
In the case of `O=C(CNC(=O)Cc1ccccc1)N=Nc1c(O)[nH]c2ccc(Br)cc12` it was “inactive”; in that of `CC(NC(=S)NNS(=O)(=O)c1ccc(C(C)(C)C)cc1)c1ccccc1` (stereo not given), “inactive”; in that of `CSc1n[nH]c(=S)n1N`, 19.9 µM (active).
`Fc1ccc(-c2ccc(NCCN3CCOCC3)nn2)cc1`: the Potency entry was “inactive”.
On to `COc1ccc(C2c3[nH]c4ccccc4c3C[C@H]3C(=O)N(CC(C)C)CC(=O)N23)c(OC)c1` (stereo not given in full), for which the Potency entry was “inactive”.
In the case of `CCOC(=O)CSc1nnc(NC(=O)c2cccc(S(=O)(=O)N3CCCCC3)c2)s1` it was “inactive”.
Take `Brc1ccc(OCCn2ccnc2)cc1`: the Potency result was “inactive”.
`CNC(=S)NNC(=O)c1cccn(Cc2ccccc2)c1=O`: the Potency result is “inactive”.
Then `CCOc1ccc(-n2c(SCC(=O)Nc3cc(C(=O)O)ccc3Cl)nc3ccccc3c2=O)cc1`, with “inactive”.
`Cc1ccc(C)c(N2CCN(S(=O)(=O)c3c(C)[nH]c(C)c3C(=O)N3CCCC3)CC2)c1`: the Potency entry was “inactive”.
Consider `Cc1ccccc1OCC(=O)Nc1nnc(S(=O)(=O)N2CCCC2)s1`, for which the Potency entry is “inactive”.
`Cc1ccc(O)c(/C=N/NC(=O)COc2ccc3c(C)cc(=O)oc3c2)c1`: the Potency result is “inactive”.
`Cc1cnc(NC(=O)CSc2nnc(-c3ccccc3)n2Cc2ccccc2)s1`: the Potency result was “inactive”.
Then `Cc1csc(NC(=O)CN2CCCCCC2)n1`, with 22.3 µM (active).
As to `COc1ccc(CNc2nc3c(c(=O)[nH]c(=O)n3C)n2Cc2ccccc2)cc1`, the Potency result was “inactive”.
In the case of `CCOC(=O)c1c(-c2ccccc2)oc2cc(Br)c(O)c(C=O)c12` it was “inactive”; in that of `CN1CCN(S(=O)(=O)c2ccc(NC(=S)NC(=O)C3CC3)cc2)CC1`, “inactive”; in that of `CCCCN1C(=O)C(C)=C(C)C1OCCc1ccc(OC)c(OC)c1` (stereo not given), “inactive”.
`CCOC(=O)C1CCN(C(=O)COc2cccc3ccccc23)CC1`: the Potency entry is “inactive”.
For `O=C(c1ccccc1)N1N=C(c2ccccc2O)CC1c1ccc(Br)cc1` (stereo not given), the Potency entry was “inactive”.
Consider `Nc1c(C(=O)NCc2ccccc2)nnn1Cc1cccc(Cl)c1`, for which the Potency entry was “inactive”.
In the case of `COc1ccc(Cl)cc1C(=O)NNC(=O)c1nc2nc(C)cc(C)n2n1` it was 17.7 µM (active); in that of `Cc1c(C)c(C)c2[nH]c(=S)[nH]c2c1C`, “inactive”; in that of `CC(C)NC(=O)C(=O)N/N=C/c1ccco1`, “inactive”.
As to `Cc1cc(S(=O)(=O)c2cc3ccc(O)c(C)c3oc2=O)ccc1F`, the Potency entry is “inactive”.
`O=C(CCN1C(=O)COc2ccccc21)NCCCN1CCN(c2ccc(F)cc2)CC1`: the Potency entry is “inactive”.
In the case of `O=C(NCc1ccccn1)c1ccc2nc(-c3ccco3)c(-c3ccco3)nc2c1` it was 2.81 µM (active); in that of `Cc1ccc(/C=N/NC(=O)CNC(=O)COc2ccccc2)o1`, “inactive”.
For the molecule `O=C(CN1C(=O)c2ccccc2C1=O)NCc1ccc(C(=O)O)cc1`, the Potency result was “inactive”.
As for `Cc1ccc2c(Cl)c(C(=O)NCCCn3ccnc3)sc2c1`, the Potency result was “inactive”.
Turning to `COc1ccc(C(=O)NCCSc2ccccc2C)cc1`, the Potency result was “inactive”.
Regarding `O=C(c1cc(C(=O)N2CCN(c3ccc(F)cc3)CC2)cc([N+](=O)[O-])c1)N1CCN(c2ccc(F)cc2)CC1`, the Potency entry was “inactive”.
Consider `Cc1ccccc1-n1nc(C)c2c1N=C1C(Cl)=CC(Cl)=CN1C2c1ccc(C(=O)O)cc1` (stereo not given), for which the Potency is 12.6 µM (active).
For `Cc1cc(NC(=O)CCN2CCN(Cc3ccccc3)CC2)ccc1Br`, the Potency entry was “inactive”.
For the molecule `COc1ccc(CNC(=O)c2ccc(Br)s2)cc1OC`, the Potency entry is “inactive”.
As for `CCN1C(=O)c2cccc3c(N)ccc1c23`, the Potency is 0.354 µM (active).
In the case of `O=C(Nc1ccncc1)Nc1ccc(F)cc1`, the Potency result was “inactive”.
With `CCc1ccc2c(c1)C(c1ccc([N+](=O)[O-])cc1)=NNC(c1ccccc1)=N2`, the Potency result was “inactive”.
In the case of `CCc1ccc2c(c1)C1(NN=C(c3ccccc3)S1)C(=O)N2` (stereo not given), the Potency is 15.8 µM (active).
In the case of `O=C(c1ccccc1)N1CCN(C(=O)c2cc3nc(-c4ccccc4)cc(C(F)(F)F)n3n2)CC1` it was “inactive”; in that of `O=C(/C=C/c1ccco1)NC(=S)Nc1ccccc1Br`, “inactive”; in that of `CCNC(=O)N1CCCC(C(=O)c2ccc(-c3ccccc3)cc2)C1` (stereo not given), “inactive”.
With `Cc1cc(C)cc(NC(=O)C2CCN(c3nc(C)cc(C)n3)CC2)c1`, the Potency result is “inactive”.
Then `COC(=O)CC1=NN(c2nc(C)cc(C)n2)C(=O)C1`, with 5.61 µM (active).
As to `Cc1ccc(CC2CC(=O)N(c3nc(C)cc(C)n3)C2=O)cc1` (stereo not given), the Potency result was “inactive”.
Turning to `Cc1cccc(-n2c(O)c(C=Nc3ccccc3N)c(=O)[nH]c2=O)c1`, the Potency result was “inactive”.
Take `CCCCC(=O)N/N=C/c1c(O)n(-c2ccccc2)c(=O)[nH]c1=O`: the Potency is 8.89 µM (active).
For the molecule `O=c1[nH]c(=O)n(-c2ccccc2)c(O)c1C=NC12CN3CN(CN(C3)C1)C2`, the Potency entry was “inactive”.
